Measurements as given in PubChem BioAssay AID1159580 (chemical genetic matrix, 2015).
Among all 5,500 compounds or so, about 2,000 (36%) were called active. About 18% were inconclusive and are not listed. Rule as the data show it: active = normalized growth mostly below about 0.91 (no sharp cut-off); inconclusive = no clear call, values can overlap the other calls; inactive = mostly above about 0.92. The list shows a part of the results.

Assay: chemical genetic growth profiling, strain panel (AID 1159580);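 also: tested at 20 µM; growth read once vehicle control cultures reached saturation at 30 °C; 1 = growth at the plate median or of vehicle wells; lower values mean less growth of the strain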
Settings: growth OD

Measured: normalized growth

CC(N)Cc1ccc(O)cc1 (stereo unspecified)
inactive: S. cerevisiae deletion strains, locus YAL013W, strain DEP1, hits give low values 1.01 | S. cerevisiae deletion strains, locus YBR021W, strain FUR4, hits give low values 1.04 | S. cerevisiae deletion strains, locus YBR229C, strain ROT2, hits give low values 1.01 | S. cerevisiae deletion strains, locus YCL029C, strain bik1, hits give low values 1.02 | S. cerevisiae deletion strains, locus YDL035C, strain GPR1, hits give low values 1.02 | S. cerevisiae deletion strains, locus YDL074C, strain BRE1, hits give low values 1 | S. cerevisiae deletion strains, locus YDL101C, strain DUN1, hits give low values 1.02 | S. cerevisiae deletion strains, locus YDL134C, strain PPH21, hits give low values 1.01 | S. cerevisiae deletion strains, locus YDL185W, strain tfp1, hits give low values 1.01 | S. cerevisiae deletion strains, locus YDL192W, strain arf1, hits give low values 1.03 | S. cerevisiae deletion strains, locus YDR101C, strain arx1, hits give low values 1.01 | S. cerevisiae deletion strains, locus YDR150W, strain NUM1, hits give low values 1.01 | S. cerevisiae deletion strains, locus YDR162C, strain NBP2, hits give low values 1 | S. cerevisiae deletion strains, locus YDR318W, strain mcm21, hits give low values 1.03 | S. cerevisiae deletion strains, locus YDR388W, hits give low values 1.02 | S. cerevisiae deletion strains, locus YDR502C, strain sam2, hits give low values 1.01 | S. cerevisiae deletion strains, locus YEL061C, strain CIN8, hits give low values 1.02 | S. cerevisiae deletion strains, locus YER110C, hits give low values 1.02 | S. cerevisiae deletion strains, locus YER155C, strain BEM2, hits give low values 1 | S. cerevisiae deletion strains, locus YER167W, strain BCK2, hits give low values 1.03 | S. cerevisiae deletion strains, locus YGL078C, strain dbp3, hits give low values 1.02 | S. cerevisiae deletion strains, locus YGL086W, strain mad1, hits give low values 1.02 | S. cerevisiae deletion strains, locus YGL248W, strain PDE1, hits give low values 1.02 | S. cerevisiae deletion strains, locus YGR078C, strain PAC10, hits give low values 1.01 | S. cerevisiae deletion strains, locus YGR135W, strain pre9, hits give low values 1 | S. cerevisiae deletion strains, locus YGR229C, strain SMI1, hits give low values 1.01 | S. cerevisiae deletion strains, locus YGR252W, strain gcn5, hits give low values 1.04 | S. cerevisiae deletion strains, locus YHR030C, strain SLT2, hits give low values 1.01 | S. cerevisiae deletion strains, locus YHR079C, strain IRE1 (second series), hits give low values 1.03 | S. cerevisiae deletion strains, locus YHR094C, strain hxt1, hits give low values 1.01 | S. cerevisiae deletion strains, locus YHR129C, strain ARP1, hits give low values 1.03 | S. cerevisiae deletion strains, locus YHR200W, strain rpn10, hits give low values 1.01 | S. cerevisiae deletion strains, locus YIL066C, strain RNR3, hits give low values 1.01 | S. cerevisiae deletion strains, locus YIL073C, strain SPO22, hits give low values 1.07 | S. cerevisiae deletion strains, locus YIL125W, strain kgd1, hits give low values 1.02 | S. cerevisiae deletion strains, locus YIR030C, strain dcg1, hits give low values 1.02 | S. cerevisiae deletion strains, locus YJL095W, strain BCK1, hits give low values 1.02 | S. cerevisiae deletion strains, locus YJL134W, strain LCB3, hits give low values 1.01 | S. cerevisiae deletion strains, locus YJL168C, strain set2, hits give low values 1.01 | S. cerevisiae deletion strains, locus YJL187C, strain SWE1 (second series), hits give low values 1.02 | S. cerevisiae deletion strains, locus YJR043C, strain POL32, hits give low values 1.06 | S. cerevisiae deletion strains, locus YJR075W, strain HOC1, hits give low values 1.02 | S. cerevisiae deletion strains, locus YKL009W, strain mrt4, hits give low values 1.04 | S. cerevisiae deletion strains, locus YKL068W, hits give low values 1.01 | S. cerevisiae deletion strains, locus YKL085W, strain MDH1 (second series), hits give low values 1.02 | S. cerevisiae deletion strains, locus YKL085W, strain MDH1, hits give low values 1.02 | S. cerevisiae deletion strains, locus YKL190W, strain CNB1, hits give low values 1.01 | S. cerevisiae deletion strains, locus YKR001C, strain vps1, hits give low values 1.04 | S. cerevisiae deletion strains, locus YLR039C, strain RIC1, hits give low values 1.05 | S. cerevisiae deletion strains, locus YLR058C, strain SHM2, hits give low values 1.02 | S. cerevisiae deletion strains, locus YLR102C, strain apc9, hits give low values 1.02 | S. cerevisiae deletion strains, locus YLR262C, strain YPT6, hits give low values 1.01 | S. cerevisiae deletion strains, locus YLR268W, strain sec22, hits give low values 1.01 | S. cerevisiae deletion strains, locus YLR330W, strain CHS5, hits give low values 1.01 | S. cerevisiae deletion strains, locus YLR342W, strain FKS1 (second series), hits give low values 1.08 | S. cerevisiae deletion strains, locus YLR371W, strain rom2, hits give low values 1.02 | S. cerevisiae deletion strains, locus YLR418C, strain cdc73, hits give low values 0.995 | S. cerevisiae deletion strains, locus YML016C, strain PPZ1, hits give low values 1.02 | S. cerevisiae deletion strains, locus YML032C, strain rad52, hits give low values 1.04 | S. cerevisiae deletion strains, locus YML124C, strain tub3, hits give low values 1.01 | S. cerevisiae deletion strains, locus YMR078C, strain ctf18, hits give low values 1.03 | S. cerevisiae deletion strains, locus YMR223W, strain ubp8, hits give low values 1.03 | S. cerevisiae deletion strains, locus YMR263W, strain SAP30, hits give low values 1.01 | S. cerevisiae deletion strains, locus YMR307W, strain GAS1, hits give low values 1.08 | S. cerevisiae deletion strains, locus YNL067W, strain RPL9B, hits give low values 1.01 | S. cerevisiae deletion strains, locus YNL128W, strain TEP1, hits give low values 0.99 | S. cerevisiae deletion strains, locus YNL153C, strain GIM3, hits give low values 1.01 | S. cerevisiae deletion strains, locus YNL233W, strain BNI4, hits give low values 1.02 | S. cerevisiae deletion strains, locus YNL250W, strain rad50, hits give low values 1.01 | S. cerevisiae deletion strains, locus YNL271C, strain bni1, hits give low values 1.02 | S. cerevisiae deletion strains, locus YNL298W, strain CLA4, hits give low values 1.03 | S. cerevisiae deletion strains, locus YNL307C, strain MCK1, hits give low values 1.03 | S. cerevisiae deletion strains, locus YNL322C, strain KRE1, hits give low values 1.01 | S. cerevisiae deletion strains, locus YNR052C, strain pop2, hits give low values 1.01 | S. cerevisiae deletion strains, locus YOL006C, strain TOP1, hits give low values 1.07 | S. cerevisiae deletion strains, locus YOL012C, strain htz1 1.46 | S. cerevisiae deletion strains, locus YOL147C, strain pex11, hits give low values 1.02 | S. cerevisiae deletion strains, locus YOR061W, strain CKA2, hits give low values 1.01 | S. cerevisiae deletion strains, locus YOR069W, strain VPS5, hits give low values 1.02 | S. cerevisiae deletion strains, locus YOR136W, strain idh2, hits give low values 1.01 | S. cerevisiae deletion strains, locus YOR144C, strain elg1, hits give low values 1.01 | S. cerevisiae deletion strains, locus YOR184W, strain ser1, hits give low values 1.04 | S. cerevisiae deletion strains, locus YOR316C, strain cot1, hits give low values 1.02 | S. cerevisiae deletion strains, locus YPL055C, strain LGE1, hits give low values 0.982 | S. cerevisiae deletion strains, locus YPL241C, strain CIN2, hits give low values 1.01 | S. cerevisiae deletion strains, locus YPR119W, strain clb2, hits give low values 1.01 | S. cerevisiae deletion strains, locus YPR141C, strain kar3, hits give low values 1.02 | S. cerevisiae deletion strains, locus YPR163C, strain tif3, hits give low values 1.02 | S. cerevisiae deletion strains, locus YPR167C, strain met16, hits give low values 1.02 | S. cerevisiae deletion strains, strain wtn01, hits give low values 1.01 | S. cerevisiae strains, strain wild type, hits give low values 1.01
